Results filed as inconclusive are left out. A call without a number means that no potency is given here. Active and inactive are the calls of the source. Calls follow the shape of the dose curve; as a rule, active = well fitted curve in the direction sought with a large enough effect; inconclusive = small, poorly fitted or top-dose-only effect, or another doubt; inactive = no such curve, though single readings can be large; an effect the other way counts as inactive or inconclusive.

Tested on in one assay: not listed separately
The experiment in a line: qHTS of pediatric cancer cell lines to identify multiple opportunities for drug repurposing: Confirmatory screen for Rh30 cells (AID 1347126). Also: nearly all actives have a fitted effect of over 55% in size. Also: potency is read from the fitted curve at half-maximal effect. The conditions noted are these: Rh30 rhabdomyosarcoma cell viability; series mostly up to 45.9 µM. Put shortly:
(§1)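 Cells (500-1,000/well) in growth media were settled 5 h at 37 degrees C, then given compounds for 48 h. Viability was read as CellTiter-Glo luminescence. Primary runs used MIPE at 11 points (0.78 nM-46 µM) and NPC at 8 points (0.59 nM-46 µM); follow-ups used 11 points.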
With `CC(=O)[C@@]1(O)CC[C@H]2[C@@H]3C[C@H](C)C4=CC(=O)C=C[C@]4(C)[C@@]3(F)[C@@H](O)C[C@@]21C`, the Potency result is “inactive”.
For `CC(=O)OCC(=O)[C@@]1(O)CC[C@H]2[C@@H]3CCC4=CC(=O)C=C[C@]4(C)[C@@]3(F)[C@@H](O)C[C@@]21C`, the Potency is 13.1 µM (active).
On the same count and under the same terms, as for `COc1cc(C(=O)NCCCCCC(=O)O)cc(OC)c1OC`, the entry is “inactive”.

Tested on in another assay: not listed separately
Kind of assay: qHTS of pediatric cancer cell lines to identify multiple opportunities for drug repurposing: Confirmatory screen for OHS-50 cells (AID 1347128).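 Also: compound exposure lasted 48 h at 37 degrees C; nearly all actives have a fitted effect of over 55% in size.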 Also: potency is read from the fitted curve at half-maximal effect. The conditions noted are these: OHS-50 osteosarcoma cells viability; series mostly up to 45.9 µM. An excerpt: Drug repurposing or repositioning has been offered as a strategy for drug development in oncology programs. This approach has special potential for childhood cancers and other rare or orphan diseases, where the expected return on new drug development has been a disincentive to pharmaceuticals.
In this project we exploit the poly-pharmacology of drugs to discover new indications via phenotypic screening of a panel of 19 well-characterized cell lines derived from solid tumors seen in children and adolescents. The goal is to identify approved drugs with previously unrecognized anticancer properties that has the potential to reveal new mechanisms and biological processes involved in carcinogenesis or drug resistance. We employed a titration-based paradigm (quantitative high-throughput screening or qHTS), where all compounds were tested at multiple concentrations for their effect on cell viability. Concentration-response curves (CRCs) were derived directly from the primary screen, and both potency and efficacy values were used to identify compounds with robust bioactivity profiles. We screened the NIH Chemical Genomics Center (NCGC) Pharmaceutical Collection (NPC) and Mechanism Interrogation Plate (MIPE) small molecule collections of approved and investigational compounds against these cell lines; and measured metabolically active cells after 48 hours of compound treatment as a proxy for cell viability.
Assay Submitter: Nathalia J. Martinez, National Center for Advancing Translational Sciences, National Institutes of Health, Rockville, MD, USA; email: natalia.martinez@nih.gov
[1] Shen, M et al. Quantitative high-throughput phenotypic screening of pediatric cancer cell lines identifies multiple opportunities for drug repurposing. Oncotarget 2017 Dec 19;9(4):4758-4772. PMID 29435139. […]
Cells were assayed in growth media at a density of 500-1,000 cells/well. […] After a 15 min incubation at room temperature, samples were analyzed for luminescence intensity using a ViewLux High-throughput CCD imager equipped with clear filters.
Turning to `CC(=O)[C@@]1(O)CC[C@H]2[C@@H]3C[C@H](C)C4=CC(=O)C=C[C@]4(C)[C@@]3(F)[C@@H](O)C[C@@]21C`, the Potency result was “inactive”.
On the same count and under the same terms, the value for `CC(=O)OCC(=O)[C@@]1(O)CC[C@H]2[C@@H]3CCC4=CC(=O)C=C[C@]4(C)[C@@]3(F)[C@@H](O)C[C@@]21C` was 16.5 µM (active); that for `COc1cc(C(=O)NCCCCCC(=O)O)cc(OC)c1OC` was “inactive”.

Tested on in the next assay: not listed separately
Kind of assay: qHTS of pediatric cancer cell lines to identify multiple opportunities for drug repurposing: Confirmatory screen for SK-N-SH cells (AID 1347129).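 Also: cells exposed to compound for 48 h before viability read; nearly all actives have a fitted effect of over 60% in size.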 The conditions noted are these: SK-N-SH neuroblastoma cell viability; series mostly up to 46.1 µM. Put shortly: as §1
As for `CC(=O)OCC(=O)[C@@]1(O)CC[C@H]2[C@@H]3CCC4=CC(=O)C=C[C@]4(C)[C@@]3(F)[C@@H](O)C[C@@]21C`, the call was inactive.
Same read-out and setting: as for `O=C(Cn1ccnc1[N+](=O)[O-])NCc1ccccc1`, the entry is “inactive”; as for `COc1cc(C(=O)NCCCCCC(=O)O)cc(OC)c1OC`, “inactive”.

In a further assay the target is Furin (Homo sapiens) (UniProt P09958). Kind of assay: Furin counterscreen qHTS for Zika virus inhibitors (AID 1347149). Also: nearly all actives have a fitted effect of over 70% in size. Also: potency is read from the fitted curve at half-maximal effect. The conditions noted are these: furin enzymatic counterscreen, fluorogenic substrate; series mostly up to 114 µM. Put shortly: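 Counterscreen measures cleavage of 2 microM BOC-RVRR-AMC, below its ~15 microM Km, by 5 nM full-length human furin at pH 7.0 after a 15-min compound preincubation. Inhibition derives from the 15-min fluorescence increase at 37C.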
Sequence of Furin (Homo sapiens) (P09958 whole entry, looked up): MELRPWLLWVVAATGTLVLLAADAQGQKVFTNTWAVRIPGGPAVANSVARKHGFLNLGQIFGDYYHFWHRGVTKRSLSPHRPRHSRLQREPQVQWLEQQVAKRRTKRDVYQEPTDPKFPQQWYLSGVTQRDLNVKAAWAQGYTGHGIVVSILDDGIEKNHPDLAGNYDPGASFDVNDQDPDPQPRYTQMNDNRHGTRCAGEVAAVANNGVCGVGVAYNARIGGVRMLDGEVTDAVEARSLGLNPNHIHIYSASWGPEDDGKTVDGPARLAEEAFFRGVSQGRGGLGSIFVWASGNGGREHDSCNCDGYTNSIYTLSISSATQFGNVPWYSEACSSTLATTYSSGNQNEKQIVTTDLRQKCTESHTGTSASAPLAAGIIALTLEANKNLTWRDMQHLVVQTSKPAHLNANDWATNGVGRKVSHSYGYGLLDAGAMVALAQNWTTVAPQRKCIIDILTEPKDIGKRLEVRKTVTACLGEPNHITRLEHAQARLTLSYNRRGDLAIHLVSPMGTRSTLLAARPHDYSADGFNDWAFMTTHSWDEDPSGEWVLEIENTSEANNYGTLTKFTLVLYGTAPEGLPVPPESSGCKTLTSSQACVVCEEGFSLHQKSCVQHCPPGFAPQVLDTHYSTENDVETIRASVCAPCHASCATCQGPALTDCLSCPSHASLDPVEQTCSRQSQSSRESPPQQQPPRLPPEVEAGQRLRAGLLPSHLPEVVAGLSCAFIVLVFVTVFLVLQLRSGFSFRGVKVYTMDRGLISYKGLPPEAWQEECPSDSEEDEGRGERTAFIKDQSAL
For `CN1C[C@@H]2C[C@H]1CN2c1cc2c(cc1F)c(=O)c(C(=O)O)cn2C1CC1`, the Potency was 9.41 µM (active).
On the same count and under the same terms, the value for `O=C(O)[C@@H]1[C@H]2C[C@H]3c4[nH]c5ccccc5c4CCN3C[C@@H]2CC[C@@H]1O` was 21.5 µM (active).
With `COc1ccccc1Oc1c(NS(=O)(=O)c2ccc(C(C)(C)C)cc2)nc(-c2ncccn2)nc1OCCO`, the Potency entry was “inactive”.

The test system of a further assay is Zika virus NS2B-NS3 protease (unlinked complex). The experiment in a line: Confirmatory screen GU AMC qHTS for Zika virus inhibitors (AID 1347153). Also: nearly all actives have a fitted effect of over 70% in size.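 As to potency: enzyme at 25 nM with substrate at 10 µM below its Km of 18.3 µM; potency is read from the fitted curve at half-maximal effect.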 The conditions noted are these: Recombinant NS2B-NS3 protease, AMC substrate fluorescence; series mostly up to 57.1 µM. Put shortly: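 Fluorescence change (ex 340/em 450 nm) over 15 min, ~20% substrate conversion, normalized to no-inhibitor and no-enzyme controls, then Hill-fitted. Unlinked protease at 25 nM; AMC peptide 10 µM.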
With `CN1C[C@@H]2C[C@H]1CN2c1cc2c(cc1F)c(=O)c(C(=O)O)cn2C1CC1`, the Potency was 16.7 µM (active).
As for `O=C(O)[C@@H]1[C@H]2C[C@H]3c4[nH]c5ccccc5c4CCN3C[C@@H]2CC[C@@H]1O`, the Potency entry was “inactive”.
As to `O=C(O)Cn1c(C(=O)Nc2nc(-c3ccccc3Cl)cs2)cc2ccccc21`, the Potency is 24.1 µM (active).

The next assay relates to Zika virus NS2B-NS3 protease. Kind of assay: Primary screen GU AMC qHTS for Zika virus inhibitors (AID 1347154). Also: nearly all actives have a fitted effect of over 70% in size. Also: potency is read from the fitted curve at half-maximal effect. The conditions noted are these: Zika NS2B-NS3 unlinked protease, AMC fluorogenic substrate; series mostly up to 54.1 µM. Put shortly: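 Unlinked Zika NS2B hydrophilic domain/NS3 protease domain noncovalent complex (25 nM final) in 10 mM Tris-HCl pH 8.0, 0.01% Tween 20, with AMC peptide substrate. Fluorescence (ex 340, em 450 nm) change over 15 min, room temperature; percent inhibition fitted to 4-parameter Hill equation.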
For the compound `CC(=O)[C@@]1(O)CC[C@H]2[C@@H]3C[C@H](C)C4=CC(=O)C=C[C@]4(C)[C@@]3(F)[C@@H](O)C[C@@]21C`, the Potency result was “inactive”.
Still for that read-out and setting: as for `CN1C[C@@H]2C[C@H]1CN2c1cc2c(cc1F)c(=O)c(C(=O)O)cn2C1CC1`, the figure is 8.82 µM (active); as for `Cn1cc(C(=O)[C@@H]2CCc3nc[nH]c3C2)c2ccccc21`, “inactive”; as for `O=C(O)c1ccc(OCCCOc2ccc(C(=O)O)cc2)cc1`, “inactive”.
Regarding `O=C1c2cccc(O)c2C(=O)c2c(O)cccc21`, the Potency result is “inactive”.
The same measure, in the same setting: the value for `C/C=C/C(=O)N(CC)c1ccccc1C` was “inactive”.
Still for that read-out and setting: as for `CN(C(=O)c1c(O)c2ccccc2n(C)c1=O)c1ccccc1`, the entry is “inactive”; as for `CCOc1ccc(C(=O)OCCN(CC)CC)cc1`, “inactive”.
Still for that read-out and setting: as for `NS(=O)(=O)c1ccc(NC(=O)CCC(=O)O)cc1`, the entry is “inactive”; as for `O=C(CN1CCNCC1)NC1CCCCC1`, “inactive”; as for `CC(=O)OCC(=O)[C@@]1(O)CC[C@H]2[C@@H]3CCC4=CC(=O)C=C[C@]4(C)[C@@]3(F)[C@@H](O)C[C@@]21C`, “inactive”.
Regarding `CC1CCN(CCCC(=O)c2ccc(F)cc2)CC1`, the Potency result is “inactive”.
The same measure, in the same setting: the value for `NC(=O)NC1NC(=O)NC1=O` (centres undefined) was “inactive”; that for `C[C@H]1COc2c(C3(N)CC3)c(F)cc3c(=O)c(C(=O)O)cn1c23` was “inactive”; that for `CCOC(=O)[C@H](CCc1ccccc1)N[C@@H](C)C(=O)N1Cc2cc(OC)c(OC)cc2C[C@H]1C(=O)O` was “inactive”.
Still for that read-out and setting: the value for `c1ccc2[nH]ccc2c1` was “inactive”; that for `Cc1cc(=O)[nH]c(=S)[nH]1` was “inactive”; that for `Cc1cccc(C)c1NC(=O)CC12CCCN1CCC2` was “inactive”.
The same measure, in the same setting: the value for `NCC1CCC(C(=O)Oc2ccc(CCC(=O)O)cc2)CC1` (centres undefined) was “inactive”; that for `O=C(O)/C=C/c1ccc(Cn2ccnc2)cc1` was “inactive”; that for `CC(=O)N[C@@H](CC(C)C)C(=O)O` was “inactive”.
As to `CC(=O)Nc1ccc(C(=O)O)cc1`, the Potency result is “inactive”.
On the same count and under the same terms, the value for `O=C(Cn1ccnc1[N+](=O)[O-])NCc1ccccc1` was “inactive”; that for `CC(C)=CCC/C(C)=C/CO` was “inactive”.
The same measure, in the same setting: as for `C[C@]1(Cn2ccnn2)[C@H](C(=O)O)N2C(=O)C[C@H]2S1(=O)=O`, the entry is “inactive”; as for `NNc1nnc(NN)c2ccccc12`, “inactive”; as for `O=C(/C=C/c1ccccc1)OCc1ccccc1`, “inactive”.
Still for that read-out and setting: as for `Cc1cc(NC(=O)C2=C(O)c3ccccc3S(=O)(=O)N2C)no1`, the entry is “inactive”.
Take `COc1ccccc1Oc1c(NS(=O)(=O)c2ccc(C(C)(C)C)cc2)nc(-c2ncccn2)nc1OCCO`: the Potency result was “inactive”.
On the same count and under the same terms, as for `CCCC(O)C(CC)CO` (centres undefined), the entry is “inactive”; as for `CNCc1ccccc1`, “inactive”.
Still for that read-out and setting: as for `COC(=O)c1cccnc1`, the entry is “inactive”; as for `O=C(CCBr)N1CCN(C(=O)CCBr)CC1`, “inactive”.
`CCCCCOC(=O)Nc1nc(=O)n([C@@H]2O[C@H](C)[C@@H](O)[C@H]2O)cc1F`: the Potency result is “inactive”.
Same read-out and setting: as for `COc1cc(C(=O)NCCCCCC(=O)O)cc(OC)c1OC`, the entry is “inactive”.

Tested on in another assay: not listed separately
Kind of assay: Confirmatory screen NINDS Rhodamine qHTS for Zika virus inhibitors (AID 1347161). Also: nearly all actives have a fitted effect of over 60% in size. Also: potency is read from the fitted curve at half-maximal effect. The conditions noted are these: purified enzyme assay, Rhodamine110 substrate fluorescence, 15 min; series mostly up to 64.7 µM. Summed up: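 Purified linked NS2B-NS3 protease (NS2B hydrophilic domain joined to NS3 protease by flexible linker), 25 nM in 10 mM Tris-HCl pH 8.0, 0.01% Tween 20. Compounds titrated, 15 min preincubation at room temperature; 1.5 microM Rhodamine110 substrate, FITC fluorescence change over 15 min.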
For `CN1C[C@@H]2C[C@H]1CN2c1cc2c(cc1F)c(=O)c(C(=O)O)cn2C1CC1`, the Potency entry is “inactive”.
Same read-out and setting: the value for `O=C(O)[C@@H]1[C@H]2C[C@H]3c4[nH]c5ccccc5c4CCN3C[C@@H]2CC[C@@H]1O` was 12.4 µM (active); that for `COc1ccccc1Oc1c(NS(=O)(=O)c2ccc(C(C)(C)C)cc2)nc(-c2ncccn2)nc1OCCO` was “inactive”.
In the case of `O=C(O)Cn1c(C(=O)Nc2nc(-c3ccccc3Cl)cs2)cc2ccccc21`, the Potency was 3.93 µM (active).

The values are drawn from PubChem BioAssay (NCATS).
